The campaign covered roughly 360,000 compounds. About 7,300 (2%) were called active. Many of the other results were omitted from the sample, so actives are more common in it than they were. A number with no mark means an inactive call. No stated cut-off is given here; in the data, active means inhibition above about 50%; inactive means the rest.

The nature of the assay: blockers of TWEAK-induced Fn14 reporter activity – luciferase reporter cells, uHTS, primary screen (AID 1159606). The following applies: TWEAK-stimulated Fn14 reporter cells, luciferase luminescence, 8 h; at 10 µM; active compounds read high. In general terms: A reporter such as luciferase makes a cellular process visible.
Turning to `CC(=CCOc1ccc2ccc(=O)oc2c1)C1=CC(=O)C(C)(C)O1`, the inhibition was 70.4% (active). Next, `c1cc2c(cc1[C@H]1OC[C@H]3[C@@H]1CO[C@@H]3c1ccc3c(c1)OCO3)OCO2`: -20.1%; `Cc1cc(N2C(=O)C3CCCN3C2c2ccc(Cl)c(Cl)c2)no1` (stereo not given): -3.31%.

`CC12CCC(O)CC1CCC1C2CCC2(C)C(C(=O)CC(O)C(F)(F)F)CCC12` (stereo not given): the inhibition is -91.4%.

As for `COC1C(O)C(C)OC(OC2CCC3(C=O)C(CCC4C3CCC3(C)C(C5=CC(=O)OC5)CCC43O)C2)C1O` (stereo not given), the inhibition was 80.6% (active). With `CCN1CCN(c2nc3c(c(=O)[nH]2)CCC3)CC1`, the inhibition was 14.3%. Next, `CN1CCN(Cc2ccccc2C(F)(F)F)CC1`: 0.88%.

For the compound `O=c1[nH]c2ccccc2n1C1CCN(C(c2ccnc3ccccc23)c2nnnn2Cc2ccccc2)CC1` (stereo not given), the inhibition was 27.5%.

On to `CCCCCCCCCCCCn1ccc(=N)cc1`, for which the inhibition was 74% (active). As for `CC(=O)c1ccc(OC(NC(=O)Cc2ccccc2)C(Cl)(Cl)Cl)cc1` (stereo not given), the inhibition is -4.23%.

As to `CCOC(=O)[C@]12Cc3ccccc3[C@H]1N(C1CCCCC1)C(=O)c1cc(OC)ccc12`, the inhibition is 42.5%. The same measure for `CCN(N=Nc1nonc1OC)c1nonc1OC`: -11.1%; for `Cc1cc2ccccn2c1C(C[N+](=O)[O-])c1c(F)cccc1Cl` (stereo not given): 102% (active). Next, `COc1cccc(-c2nc3ccc(N4CCN(C)CC4)cc3[nH]2)c1`: -27.5%; `CCOc1ccc(C2SCC(=O)Nc3c2c(C)nn3C2CCOC(C)(C)C2)cc1` (stereo not given): 7.72%; `C[C@]12CC[C@H](O)CC1=C([N+](=O)[O-])CC1C2CC[C@@]2(C)C1CC[C@@H]2O` (stereo not given in full): 1.49%.

For the compound `CCC(C)(O)C(=O)OC1C(=O)OC2CC3C(C)=CC(=O)C(O)C3(C)C3C4(O)OCC23C1C(C)C4O` (stereo not given), the inhibition is 99.5% (active). Next, `COc1ccc(C2C=C(C)Oc3c2c(=O)oc2ccccc32)cc1OC` (stereo not given): 1.69%; `COc1ccccc1C1=NCc2nnc(CSC)n2-c2ccc(Cl)cc21`: 12.6%; `Cc1ccc2c(c1)=C/C(=C\c1c(O)[nH]c(=O)[nH]c1=O)C(=O)N=2`: -3.63%. With `O=C1NC(=O)C(CCOc2ccccc2)(CCc2ccccc2)C(=O)N1`, the inhibition is -21.8%.

With `CN1CCN(/N=C/c2c[nH]c3ccccc23)CC1`, the inhibition is 4.46%. As to `C[C@]12CCC3C(CC[C@H]4[C@H](O)[C@H](O)CC[C@]34C)C1CC[C@@H]2O` (stereo not given in full), the inhibition is -13.2%. Next, `Cc1cccc(-n2c(O)c(C=NC34CN5CN(CN(C5)C3)C4)c(=O)[nH]c2=O)c1`: -1.26%; `CN(C)C(=O)Oc1cc(=O)n2c3c(cccc13)CCC2`: 30.3%.

In general, inhibition refers to the relative decrease from the control value, in per cent.

Values taken from PubChem BioAssay AID1159606 (Sanford-Burnham Center for Chemical Genomics, 2016).
